Our source for the growth values is PubChem BioAssay (NCI).

Experiment in all cases: NCI-60 one-dose screen, 48 h (100 = growth as untreated, 0 = no growth, -100 = all killed)
What all share (details): 10 µM unless noted

The test system of assay [1] is DU-145 prostate.
For assay [2], the system named is K-562 leukemia.
Assay [3] deals with MALME-3M melanoma.
In assay [4] the test system is MDA-MB-231 breast.
The subject of assay [5] is RXF 393 renal.
Assay [6] concerns SF-268 CNS.
Assay [7] deals with SF-295 CNS.
Assay [8] concerns SF-539 CNS.
Assay [9] has as its system UACC-257 melanoma.
Assay [10] concerns M14 melanoma.
Assay [11] has as its system HCT-15 colon.
In assay [12] the test system is HT29 colon.
The subject of assay [13] is SNB-75 CNS.
For assay [14], the system named is SNB-19 CNS.
The test system of assay [15] is U251 CNS.
The subject of assay [16] is PC-3 prostate.
In assay [17] the test system is SK-MEL-5 melanoma.
The subject of assay [18] is UACC-62 melanoma.
The subject of assay [19] is LOX IMVI melanoma.
Assay [20] has as its system SK-MEL-28 melanoma.

Compounds without any hit were thinned out: in the full panel of roughly 83,000, 20% have a hit.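 The test compound was applied at a single concentration to cells in 96-well plates for 48 hours, and percent growth was recorded.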 Unmarked numbers belong to inactive results. The source made the active and inactive calls. How the source made its calls: active means growth percent below 10; inactive means the rest.

For `CN1C2CCC1/C(=C\c1ccc(Cl)cc1)C(=O)/C2=C/c1ccc(Cl)cc1`, the growth in assay [1] was 41.8%; in assay [2] it was 34.3%; in assay [3] it was 73.7%; in assay [4] it was 67%; in assay [5], 87.2%; in assay [6], 60.5%. Further, the growth is 77.4% in assay [7]; 91.5% in [8]; 60.9% in [9]; 63.8% in assay [10]; 54.2% in assay [11]; 47.1% in assay [12]. The growth is 71.6% in [13]; 64.1% in [14]; 13.6% in [15]; 51.8% in assay [16]; 66.9% in assay [17]; 47.4% in [18]. Besides, the growth is 35.1% in [19] and 91.6% in [20].

As to `O=C(NO)c1ccc(CNc2cccc3nc(C4CC4)n(-c4ccccc4)c(=O)c23)cc1`, the growth was 3.14% (active) in assay [1]; 11.2% in assay [2]; 36.7% in assay [3]; 26.4% in assay [4]; -18.7% (active) in [5]; 7.14% (active) in [6]. In addition, the growth was 12.9% in assay [7]; 9.38% (active) in assay [8]; 37.6% in assay [9]; 18.4% in assay [10]; 7.98% (active) in assay [11]; 24.8% in assay [12]. The growth in assay [13] was 33%; in assay [14], 25.9%; in [15], -7.99% (active); in [16], -47% (active); in assay [17], 2.95% (active); in assay [18] it was -22.2% (active). Further, the figures for the growth in [19] and in assay [20] were -34.9% (active) and 9.83% (active), respectively.

On to `CC(C)N(C(=S)SSC(=S)N(C(C)C)C(C)C)C(C)C`, for which the growth is 109% in assay [1]; 73.3% in assay [2]; 101% in assay [3]; 119% in assay [4]; 120% in assay [5]; 103% in [6]. The growth in assay [7] is 101%; in assay [8], 108%; in assay [9] it was 93.4%; in assay [10], 101%; in [11], 97.7%; in assay [12], 88.1%. Besides, the growth in assay [13] was 102%; in assay [14] it was 109%; in [15], 94.5%; in [16] it was 86.4%; in [17], 109%; in assay [18], 105%. Further, the growth in [19] was 97.1%; in assay [20], 100%.

Consider `CCOC(=O)Cn1c(-c2nonc2NC(=O)c2ccccc2F)nc2ccccc21`, for which the growth in [1] was 53.2%; in [2], 31.3%; in [3] it was 77.4%; in assay [4] it was 62.8%; in [5] it was 64.7%; in [6], 50%. The growth in [7] is 8.34% (active); in assay [8] it was 44.7%; in assay [9], 72.1%; in assay [10] it was 61.5%; in assay [11], 29.2%; in assay [12], 27.4%. Also, the growth in assay [13] is 70.1%; in [14] it was 47.1%; in assay [15], 28.1%; in assay [16], 44.7%; in assay [17], 32.4%; in [18], 42.4%. Besides, the values for the growth in assay [19] and in assay [20] were 10.3% and 71.1%, respectively.

Take `COc1cccc(N2CCN(c3ncnc4cc[nH]c34)CC2)c1`: the growth is 90.6% in assay [1]; 37.7% in [2]; 75.1% in [3]; 84.4% in assay [4]; 99.3% in assay [5]; 90.7% in assay [6]. Besides, the growth in assay [7] is 44.2%; in [8] it was 72.8%; in assay [9] it was 47.5%; in assay [10], 58.2%; in assay [11], 83%; in [12], 73.2%. The growth in assay [13] was 84%; in [14] it was 66.2%; in assay [15], 66.9%; in assay [16], 53%; in [17], -0.321% (active); in [18], 58.8%. The figures for the growth in assay [19] and in assay [20] were 51.6% and 80.8%, respectively.

In the case of `COc1cc(CN2CCC(N3CCCC3=O)c3ccccc32)cc(OC)c1OC` (stereo not given), the growth in assay [1] is 108%; in assay [2], 46%; in assay [3] it was 71.9%; in assay [4], 90.4%; in [5], 112%; in [6], 91.6%. For the same compound, the growth in assay [7] was 79.3%; in assay [8], 93.7%; in [9], 72.2%; in [10] it was 92.9%; in [11] it was 108%; in [12] it was 80.5%. In addition, the growth is 84.1% in assay [13]; 83.6% in assay [14]; 85.5% in assay [15]; 66% in assay [16]; 40.5% in assay [17]; 64.4% in [18]. Moreover, the results for the growth in assay [19] and in assay [20] were 76.3% and 98.2%, respectively.

With `COc1ccc(CNc2c3ccccc3nc3ccccc23)cc1F`, the growth is 27.2% in assay [1]; 4.81% (active) in assay [2]; 23.6% in assay [3]; 29.2% in assay [4]; 11.1% in assay [5]; 49.1% in [6]. In addition, the growth in [7] was 20.1%; in assay [8] it was 18.2%; in assay [9] it was 37.8%; in [10] it was 19.9%; in [11] it was 11%; in [12] it was 12.2%. Further, the growth in assay [13] is 42.5%; in [14] it was 28%; in assay [15], 26.9%; in assay [16] it was 30.4%; in assay [17], 36.5%; in assay [18], 42.4%. Further, the growth in assay [19] was 1.25% (active); in assay [20], 46.7%.
